Among the data in PubChem BioAssay (NCI) are growth values, retold here.

SMILES strings stand for the structures. This is part of a sample that, as a whole, favours compounds with a hit. Of some 83,000 tested, about 20% had one in any assay.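 Compound tested at a single concentration for 48 hours in 96-well plates; a percent growth value below 10 was scored as active.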 A number with no mark means an inactive call. Calls of active or inactive are those of the source.

Among the test systems are SR leukemia; RPMI-8226 leukemia; OVCAR-8 ovarian; OVCAR-5 ovarian; OVCAR-4 ovarian; SK-OV-3 ovarian; IGROV1 ovarian; OVCAR-3 ovarian; HS 578T breast; NCI/ADR-RES ovarian; T-47D breast; BT-549 breast; MDA-MB-435 melanoma; SW-620 colon; MCF7 breast; HCT-116 colon; HCC-2998 colon; KM12 colon; MDA-MB-468 breast.
Common to all, as to assay: NCI-60 one-dose screen, 48 h (100 = growth as untreated, 0 = no growth, -100 = all killed)
Settings in all cases: 10 µM unless noted

Consider `CS(=O)(=O)Nc1cncc(-c2ccc3ncnc(NCc4ccccc4)c3c2)c1`, for which the growth in the experiment on SR leukemia is 6.25% (active); in the experiment with RPMI-8226 leukemia it was 52%; in the experiment with OVCAR-8 ovarian, 49.2%; with OVCAR-5 ovarian it was 42.6%; in the experiment with OVCAR-4 ovarian, 44.8%; in the experiment with SK-OV-3 ovarian it was 67.6%. Moreover, the growth was 4.57% (active) with IGROV1 ovarian; 33.6% in the experiment on OVCAR-3 ovarian; -5.05% (active) in the experiment on HS 578T breast; 89% in the experiment with NCI/ADR-RES ovarian; 3.96% (active) in the experiment with T-47D breast; 2.92% (active) in the experiment with BT-549 breast. Further, the growth with MDA-MB-435 melanoma is 55.1%; in the experiment on SW-620 colon it was 38.9%; in the experiment on MCF7 breast, 9.82% (active); in the experiment on HCT-116 colon it was 19.1%; with HCC-2998 colon it was 45.9%; with KM12 colon, 65.5%. For the same molecule, in the experiment with MDA-MB-468 breast, the growth is -34% (active).

Regarding `CC(=O)c1c2c(c3ccc4c5ccccc5ccc4n13)C(=O)c1ccccc1C2=O`, the growth in the experiment with SR leukemia was 77.4%; in the experiment with RPMI-8226 leukemia, 101%; in the experiment with OVCAR-8 ovarian, 89.2%; with OVCAR-5 ovarian it was 115%; with OVCAR-4 ovarian, 85.4%; in the experiment on SK-OV-3 ovarian, 97.1%. The growth in the experiment with IGROV1 ovarian was 84.5%; with OVCAR-3 ovarian, 108%; with HS 578T breast it was 82.2%; with NCI/ADR-RES ovarian, 96.3%; in the experiment on T-47D breast, 92.5%; with BT-549 breast, 113%. The growth with MDA-MB-435 melanoma was 98.3%; in the experiment on SW-620 colon it was 107%; in the experiment on MCF7 breast, 58%; with HCT-116 colon, 102%; in the experiment on HCC-2998 colon, 94.3%; with KM12 colon, 85.8%. Besides, the growth with MDA-MB-468 breast was 84.2%.

As for `NS(=O)(=O)c1cccc(Nc2nc(SCC(=O)c3ccc(F)cc3)nc3ccccc23)c1`, the growth in the experiment on SR leukemia was 8.61% (active); in the experiment on RPMI-8226 leukemia, -2.61% (active); in the experiment on OVCAR-8 ovarian, 16.4%; with OVCAR-5 ovarian, 45.1%; in the experiment on OVCAR-4 ovarian, 15.6%; in the experiment on SK-OV-3 ovarian it was 38.3%. Moreover, the growth in the experiment on IGROV1 ovarian is 13.9%; with OVCAR-3 ovarian it was 0.387% (active); with HS 578T breast, 7.8% (active); in the experiment with NCI/ADR-RES ovarian it was 26.7%; in the experiment on T-47D breast, -7.28% (active); with BT-549 breast it was -5.16% (active). For the same molecule, the growth with MDA-MB-435 melanoma was -18% (active); with SW-620 colon, 27.4%; in the experiment with MCF7 breast, 2.1% (active); with HCT-116 colon, 5.03% (active); in the experiment on HCC-2998 colon, 16%; in the experiment with KM12 colon it was -1.98% (active). The growth in the experiment with MDA-MB-468 breast is -9.09% (active).

As to `Clc1ccc(-c2nc3c4c(-c5ccccc5)c(-c5ccccc5)n(Cc5ccccc5)c4ncn3n2)cc1`, the growth in the experiment with SR leukemia is 5.49% (active); with RPMI-8226 leukemia, -34.7% (active); with OVCAR-8 ovarian, 11.6%; in the experiment on OVCAR-5 ovarian, 16.6%; in the experiment with OVCAR-4 ovarian, 16.4%; in the experiment with SK-OV-3 ovarian it was -10.2% (active). In addition, the growth was 16.1% in the experiment with IGROV1 ovarian; 14.7% with OVCAR-3 ovarian; -8.15% (active) with HS 578T breast; 70.9% in the experiment with NCI/ADR-RES ovarian; 7.51% (active) in the experiment on T-47D breast; -28.4% (active) in the experiment with BT-549 breast. For the same molecule, the growth was 5.5% (active) in the experiment with MDA-MB-435 melanoma; 12% in the experiment with SW-620 colon; -2.7% (active) in the experiment on MCF7 breast; 3.25% (active) in the experiment with HCT-116 colon; 22.1% in the experiment on HCC-2998 colon; 9.06% (active) in the experiment on KM12 colon. Besides, in the experiment on MDA-MB-468 breast, the growth is -40.4% (active).

`COc1ccccc1NC(=O)c1ccc(NC(=O)CCl)s1`: the growth with SR leukemia was 2.06% (active); with RPMI-8226 leukemia it was -37.4% (active); in the experiment on OVCAR-8 ovarian, -61% (active); in the experiment on OVCAR-5 ovarian, 2.87% (active); in the experiment with OVCAR-4 ovarian, 65.2%; in the experiment on SK-OV-3 ovarian, -4.26% (active). Also, the growth is -63.9% (active) in the experiment on IGROV1 ovarian; 1.97% (active) in the experiment with OVCAR-3 ovarian; 18.3% in the experiment with HS 578T breast; 2.28% (active) with NCI/ADR-RES ovarian; 40.6% with T-47D breast; -57.7% (active) in the experiment on BT-549 breast. The growth was 0.365% (active) in the experiment with MDA-MB-435 melanoma; -18.5% (active) with SW-620 colon; -35% (active) in the experiment with MCF7 breast; -68.5% (active) with HCT-116 colon; 27.2% in the experiment on HCC-2998 colon; 25.8% in the experiment on KM12 colon. Further, the growth in the experiment with MDA-MB-468 breast was -29.6% (active).

Turning to `c1n[nH]cc1-c1nc2ccc3cn[nH]c3c2c2c1CCCC2`, the growth in the experiment on SR leukemia was 74.5%; in the experiment on RPMI-8226 leukemia it was 85.3%; with OVCAR-8 ovarian it was 89.2%; with OVCAR-5 ovarian, 89.9%; in the experiment on OVCAR-4 ovarian, 96.1%; in the experiment on SK-OV-3 ovarian it was 96.8%. For the same molecule, the growth with IGROV1 ovarian was 66.5%; in the experiment with OVCAR-3 ovarian it was 109%; in the experiment with HS 578T breast, 53%; in the experiment with NCI/ADR-RES ovarian, 88.7%; with T-47D breast, 74.7%; in the experiment on BT-549 breast, 97.1%. Moreover, the growth is 94.8% in the experiment with MDA-MB-435 melanoma; 109% with SW-620 colon; 78.7% in the experiment on MCF7 breast; 89.5% with HCT-116 colon; 104% in the experiment with HCC-2998 colon; 96.4% in the experiment on KM12 colon. Also, the growth with MDA-MB-468 breast was 78.5%.

On to `FC(F)(F)c1cc2c(Cl)ncnc2n1CCN1CCCCC1`, for which the growth was -50.9% (active) in the experiment with SR leukemia; 102% with RPMI-8226 leukemia; 14.8% in the experiment with OVCAR-8 ovarian; 95% with OVCAR-5 ovarian; 13.5% in the experiment on OVCAR-4 ovarian; 97.2% in the experiment with SK-OV-3 ovarian. The growth in the experiment with IGROV1 ovarian is -84.8% (active); in the experiment on OVCAR-3 ovarian, -21.7% (active); with HS 578T breast, 56.3%; in the experiment on NCI/ADR-RES ovarian, 79%; with T-47D breast, 70.5%; with BT-549 breast, -3.05% (active). The growth is 56% with MDA-MB-435 melanoma; 34% in the experiment with SW-620 colon; 52.1% in the experiment on MCF7 breast; 8.04% (active) in the experiment with HCT-116 colon; -75.1% (active) in the experiment with HCC-2998 colon; 93.9% in the experiment with KM12 colon. Besides, in the experiment on MDA-MB-468 breast, the growth was -10.6% (active).

As to `CN1CCN(C(=O)Oc2cc3c(c4ccccc24)[C@H](CCl)CN3C(=O)c2cc3cc(OCCCN4CCC4)ccc3[nH]2)[C@H]2CSSC[C@H]21`, the growth in the experiment with SR leukemia is -21.2% (active); in the experiment with RPMI-8226 leukemia, -31.2% (active); with OVCAR-8 ovarian it was -13.1% (active); in the experiment on OVCAR-5 ovarian it was -19.6% (active); with OVCAR-4 ovarian, -1.62% (active); in the experiment with SK-OV-3 ovarian, -16.5% (active). The growth was 4.39% (active) in the experiment with IGROV1 ovarian; -10.9% (active) with OVCAR-3 ovarian; -7.11% (active) with HS 578T breast; -29.2% (active) in the experiment with NCI/ADR-RES ovarian; -12.9% (active) with T-47D breast; -36.8% (active) with BT-549 breast. Moreover, the growth in the experiment with MDA-MB-435 melanoma was -70.2% (active); with SW-620 colon, 4.18% (active); in the experiment on MCF7 breast, 3.7% (active); in the experiment on HCT-116 colon, 6.44% (active); with HCC-2998 colon, -47% (active); in the experiment on KM12 colon, 2.01% (active). The growth in the experiment with MDA-MB-468 breast is -78.4% (active).
